Test results reported in paper PMC7862700, “An all-to-all approach to the identification of sequence-specific readers for epigenetic DNA modifications on cytosine”.

Experiments:
Test in all cases: DAPPL (digital affinity profiling via proximity ligation, sequencing); 10 mM Tris-HCl pH 7.5, 50 mM NaCl, 1 mM DTT, 4% glycerol, room temperature, 30 min; GST-TFs on glutathione beads, 16-mer random dsDNA library, 0.1% formaldehyde crosslink after washing; high values mean tight binding
FLI1 = target: T1, FLI1 (Homo sapiens, UniProt Q01543 1-452); details: protein: recombinant; tags: N-terminal GST; dsDNA, one strand shown
T1 sequence: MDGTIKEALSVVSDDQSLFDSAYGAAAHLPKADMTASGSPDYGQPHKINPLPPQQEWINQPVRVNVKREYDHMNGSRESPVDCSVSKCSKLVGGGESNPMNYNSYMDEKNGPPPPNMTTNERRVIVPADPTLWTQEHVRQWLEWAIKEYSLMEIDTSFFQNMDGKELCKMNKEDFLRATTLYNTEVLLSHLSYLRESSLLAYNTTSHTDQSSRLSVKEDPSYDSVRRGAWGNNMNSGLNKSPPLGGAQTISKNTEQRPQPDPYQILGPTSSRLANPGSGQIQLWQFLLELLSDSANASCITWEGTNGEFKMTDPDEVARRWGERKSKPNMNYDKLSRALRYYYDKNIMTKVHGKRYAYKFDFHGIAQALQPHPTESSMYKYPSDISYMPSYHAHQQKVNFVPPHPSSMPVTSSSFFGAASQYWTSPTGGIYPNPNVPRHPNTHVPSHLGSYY
How it was run: (§1)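 Human transcription factors were made in yeast as GST fusions, captured on glutathione beads and barcoded with DNA. With a tag-only sample included, the pool was incubated with 200 nmole of a random double-stranded 16-mer DNA library in Tris/NaCl/DTT/glycerol buffer at room temperature for 30 min, then crosslinked with 0.1% formaldehyde after washing, ligated by proximity, amplified and sequenced. For binding signal, each hexamer's read frequency for a factor is divided by its frequency for the tag-only sample.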

ELK1 = target: T2, ELK1 (Homo sapiens, UniProt P19419 1-428); details: protein: recombinant; tags: N-terminal GST; dsDNA, one strand shown
T2 sequence: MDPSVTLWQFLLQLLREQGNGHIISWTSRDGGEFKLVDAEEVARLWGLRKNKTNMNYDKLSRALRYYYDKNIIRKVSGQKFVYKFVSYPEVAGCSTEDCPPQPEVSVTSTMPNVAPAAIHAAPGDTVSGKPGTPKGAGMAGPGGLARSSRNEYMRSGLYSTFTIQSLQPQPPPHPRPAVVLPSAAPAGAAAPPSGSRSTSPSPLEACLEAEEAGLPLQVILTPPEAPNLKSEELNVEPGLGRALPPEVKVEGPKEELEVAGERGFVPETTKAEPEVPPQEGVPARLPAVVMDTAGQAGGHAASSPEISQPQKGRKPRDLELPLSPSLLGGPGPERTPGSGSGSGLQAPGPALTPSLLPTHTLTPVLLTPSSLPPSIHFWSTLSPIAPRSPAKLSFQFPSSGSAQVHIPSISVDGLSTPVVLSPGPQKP
How it was run: as §1

GABPA = target: T3, GABPA (Homo sapiens, UniProt Q06546 1-454); details: protein: recombinant; tags: N-terminal GST; dsDNA, one strand shown
T3 sequence: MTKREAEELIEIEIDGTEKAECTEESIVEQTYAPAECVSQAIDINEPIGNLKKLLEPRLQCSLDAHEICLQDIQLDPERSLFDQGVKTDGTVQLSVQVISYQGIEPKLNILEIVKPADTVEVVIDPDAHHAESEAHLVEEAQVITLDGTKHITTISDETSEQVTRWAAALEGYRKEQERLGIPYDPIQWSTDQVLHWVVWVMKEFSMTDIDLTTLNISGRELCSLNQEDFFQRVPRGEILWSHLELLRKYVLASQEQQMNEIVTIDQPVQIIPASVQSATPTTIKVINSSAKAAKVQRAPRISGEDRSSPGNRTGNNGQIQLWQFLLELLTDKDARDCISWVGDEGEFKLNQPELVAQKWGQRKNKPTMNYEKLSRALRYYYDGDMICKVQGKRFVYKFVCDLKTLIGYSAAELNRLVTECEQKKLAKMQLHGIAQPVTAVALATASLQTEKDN
How it was run: as §1

ERG = target: T4, ERG (Homo sapiens, UniProt P11308 1-479); details: protein: recombinant; tags: N-terminal GST; dsDNA, one strand shown
T4 sequence: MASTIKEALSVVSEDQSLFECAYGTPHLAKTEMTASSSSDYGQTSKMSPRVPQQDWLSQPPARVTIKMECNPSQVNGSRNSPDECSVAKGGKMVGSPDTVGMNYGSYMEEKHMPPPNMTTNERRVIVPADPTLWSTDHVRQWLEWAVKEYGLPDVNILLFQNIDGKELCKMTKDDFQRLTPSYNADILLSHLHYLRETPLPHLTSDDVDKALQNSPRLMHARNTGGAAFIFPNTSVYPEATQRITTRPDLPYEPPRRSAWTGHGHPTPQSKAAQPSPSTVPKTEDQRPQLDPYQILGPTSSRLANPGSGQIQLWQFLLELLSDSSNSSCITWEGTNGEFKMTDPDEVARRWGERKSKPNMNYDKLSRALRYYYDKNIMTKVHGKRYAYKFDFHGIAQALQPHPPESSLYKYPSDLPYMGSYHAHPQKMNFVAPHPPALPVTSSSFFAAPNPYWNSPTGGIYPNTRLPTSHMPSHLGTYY
How it was run: as §1

ELF1 = ELF1 (Homo sapiens, UniProt P32519 1-619); details: protein: recombinant; tags: N-terminal GST; dsDNA, one strand shown
ELF1, sequence (P32519 whole entry): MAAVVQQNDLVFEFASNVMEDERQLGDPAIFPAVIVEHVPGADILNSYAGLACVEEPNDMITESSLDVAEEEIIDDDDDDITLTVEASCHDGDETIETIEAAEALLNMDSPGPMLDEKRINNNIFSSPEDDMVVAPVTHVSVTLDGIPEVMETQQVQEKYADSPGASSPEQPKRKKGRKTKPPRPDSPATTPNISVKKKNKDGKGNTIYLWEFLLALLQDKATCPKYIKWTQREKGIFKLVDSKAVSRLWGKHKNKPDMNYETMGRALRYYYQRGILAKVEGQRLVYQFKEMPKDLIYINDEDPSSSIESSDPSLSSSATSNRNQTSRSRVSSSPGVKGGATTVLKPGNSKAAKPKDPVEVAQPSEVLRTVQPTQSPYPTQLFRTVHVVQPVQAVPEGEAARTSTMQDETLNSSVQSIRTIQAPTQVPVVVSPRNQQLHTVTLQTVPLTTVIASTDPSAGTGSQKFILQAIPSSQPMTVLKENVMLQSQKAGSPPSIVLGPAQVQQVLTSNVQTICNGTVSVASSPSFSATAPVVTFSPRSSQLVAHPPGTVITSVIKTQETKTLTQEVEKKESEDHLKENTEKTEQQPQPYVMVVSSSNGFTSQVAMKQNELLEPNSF
How it was run: as §1

EHF = target: T5, EHF (Homo sapiens, UniProt Q9NZC4 1-300); details: protein: recombinant; tags: N-terminal GST; dsDNA, one strand shown
T5 sequence: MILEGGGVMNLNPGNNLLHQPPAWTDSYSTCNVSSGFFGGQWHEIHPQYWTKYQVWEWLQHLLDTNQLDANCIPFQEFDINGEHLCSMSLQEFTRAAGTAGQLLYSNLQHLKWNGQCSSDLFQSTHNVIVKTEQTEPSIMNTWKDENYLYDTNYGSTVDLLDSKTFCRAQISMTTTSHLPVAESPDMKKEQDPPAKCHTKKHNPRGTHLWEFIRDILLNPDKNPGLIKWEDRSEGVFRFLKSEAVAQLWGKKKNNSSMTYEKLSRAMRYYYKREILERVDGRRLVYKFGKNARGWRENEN
How it was run: as §1

SPI1 = SPI1 (Homo sapiens, UniProt P17947 1-270); details: protein: recombinant; tags: N-terminal GST; dsDNA, one strand shown
How it was run: as §1

SPIB = SPIB (Homo sapiens, UniProt Q01892 1-262); details: protein: recombinant; tags: N-terminal GST; dsDNA, one strand shown
SPIB, sequence (Q01892 whole entry): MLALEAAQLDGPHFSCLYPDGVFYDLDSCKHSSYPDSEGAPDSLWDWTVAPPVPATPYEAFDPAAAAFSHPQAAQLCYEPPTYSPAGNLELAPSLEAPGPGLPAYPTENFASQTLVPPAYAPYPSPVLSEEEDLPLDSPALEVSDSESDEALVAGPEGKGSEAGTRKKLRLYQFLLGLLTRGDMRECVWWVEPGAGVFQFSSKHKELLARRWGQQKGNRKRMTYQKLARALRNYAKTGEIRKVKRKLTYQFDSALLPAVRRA
How it was run: as §1

ELK3 = target: T6, ELK3 (Homo sapiens, UniProt P41970 1-407); details: protein: recombinant; tags: N-terminal GST; dsDNA, one strand shown
T6 sequence: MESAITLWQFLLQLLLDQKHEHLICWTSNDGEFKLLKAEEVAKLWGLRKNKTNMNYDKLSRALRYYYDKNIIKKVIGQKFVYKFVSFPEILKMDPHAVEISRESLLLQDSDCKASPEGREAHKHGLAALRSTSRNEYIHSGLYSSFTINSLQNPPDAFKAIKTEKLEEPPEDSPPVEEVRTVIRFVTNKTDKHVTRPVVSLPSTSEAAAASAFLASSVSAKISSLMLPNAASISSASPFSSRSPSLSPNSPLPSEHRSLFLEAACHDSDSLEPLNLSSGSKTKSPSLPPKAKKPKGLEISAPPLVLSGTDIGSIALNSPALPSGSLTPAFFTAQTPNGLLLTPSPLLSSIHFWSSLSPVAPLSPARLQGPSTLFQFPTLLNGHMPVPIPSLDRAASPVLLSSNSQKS
How it was run: as §1

FEV = target: T7, FEV (Homo sapiens, UniProt Q99581 1-238); details: protein: recombinant; tags: N-terminal GST; dsDNA, one strand shown
T7 sequence: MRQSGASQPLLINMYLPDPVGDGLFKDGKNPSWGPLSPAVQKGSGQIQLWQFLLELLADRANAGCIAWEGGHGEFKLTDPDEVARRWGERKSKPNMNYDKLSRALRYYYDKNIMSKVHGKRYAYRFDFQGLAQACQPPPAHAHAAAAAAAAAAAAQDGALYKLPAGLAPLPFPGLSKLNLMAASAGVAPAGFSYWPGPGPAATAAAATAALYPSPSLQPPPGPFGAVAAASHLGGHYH
How it was run: as §1

ETV5 = ETV5 (Homo sapiens, UniProt P41161 1-510); details: protein: recombinant; tags: N-terminal GST; dsDNA, one strand shown
ETV5, sequence (P41161 whole entry): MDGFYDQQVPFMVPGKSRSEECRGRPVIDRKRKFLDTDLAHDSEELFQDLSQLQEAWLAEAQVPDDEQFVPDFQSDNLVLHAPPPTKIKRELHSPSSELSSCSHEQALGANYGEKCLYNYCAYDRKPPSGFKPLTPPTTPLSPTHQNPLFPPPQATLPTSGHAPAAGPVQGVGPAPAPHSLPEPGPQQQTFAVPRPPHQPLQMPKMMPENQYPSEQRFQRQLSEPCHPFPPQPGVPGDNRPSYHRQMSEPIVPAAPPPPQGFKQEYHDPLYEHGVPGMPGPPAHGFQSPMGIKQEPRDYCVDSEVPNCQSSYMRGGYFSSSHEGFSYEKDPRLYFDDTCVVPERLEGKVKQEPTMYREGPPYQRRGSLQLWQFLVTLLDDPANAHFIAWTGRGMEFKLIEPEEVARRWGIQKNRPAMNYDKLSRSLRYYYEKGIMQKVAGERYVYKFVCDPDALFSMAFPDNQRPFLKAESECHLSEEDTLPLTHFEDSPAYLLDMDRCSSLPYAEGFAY
How it was run: as §1

HSF1 = HSF1 (Homo sapiens, UniProt Q00613 1-529); details: protein: recombinant; tags: N-terminal GST; chain copies: 3; dsDNA, one strand shown
HSF1, sequence (Q00613 whole entry): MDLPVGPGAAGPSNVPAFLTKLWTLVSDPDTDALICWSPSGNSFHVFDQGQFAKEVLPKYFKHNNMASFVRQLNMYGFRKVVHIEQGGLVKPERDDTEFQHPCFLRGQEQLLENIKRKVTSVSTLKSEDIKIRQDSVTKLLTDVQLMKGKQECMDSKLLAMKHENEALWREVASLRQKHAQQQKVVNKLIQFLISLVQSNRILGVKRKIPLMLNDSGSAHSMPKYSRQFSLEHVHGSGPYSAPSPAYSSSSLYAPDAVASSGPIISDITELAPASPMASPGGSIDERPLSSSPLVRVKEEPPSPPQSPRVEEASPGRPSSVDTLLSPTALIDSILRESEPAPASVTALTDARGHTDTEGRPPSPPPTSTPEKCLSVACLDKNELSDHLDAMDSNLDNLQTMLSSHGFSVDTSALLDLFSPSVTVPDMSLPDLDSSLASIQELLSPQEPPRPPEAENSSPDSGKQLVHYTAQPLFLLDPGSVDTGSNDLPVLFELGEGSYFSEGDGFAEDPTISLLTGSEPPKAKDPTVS
How it was run: as §1

SPIC = target: T8, SPIC (Homo sapiens, UniProt Q8N5J4 1-248); details: protein: recombinant; tags: N-terminal GST; dsDNA, one strand shown
T8 sequence: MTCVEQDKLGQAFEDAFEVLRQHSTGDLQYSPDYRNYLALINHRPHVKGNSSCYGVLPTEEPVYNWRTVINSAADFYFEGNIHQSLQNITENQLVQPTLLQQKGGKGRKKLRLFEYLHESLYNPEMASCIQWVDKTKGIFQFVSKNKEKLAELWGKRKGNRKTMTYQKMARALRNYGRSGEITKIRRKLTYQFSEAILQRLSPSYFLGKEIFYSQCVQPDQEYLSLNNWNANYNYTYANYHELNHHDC
How it was run: as §1

ELF4 = ELF4 (Homo sapiens, UniProt Q99607 1-663); details: protein: recombinant; tags: N-terminal GST; dsDNA, one strand shown
ELF4, sequence (Q99607 whole entry): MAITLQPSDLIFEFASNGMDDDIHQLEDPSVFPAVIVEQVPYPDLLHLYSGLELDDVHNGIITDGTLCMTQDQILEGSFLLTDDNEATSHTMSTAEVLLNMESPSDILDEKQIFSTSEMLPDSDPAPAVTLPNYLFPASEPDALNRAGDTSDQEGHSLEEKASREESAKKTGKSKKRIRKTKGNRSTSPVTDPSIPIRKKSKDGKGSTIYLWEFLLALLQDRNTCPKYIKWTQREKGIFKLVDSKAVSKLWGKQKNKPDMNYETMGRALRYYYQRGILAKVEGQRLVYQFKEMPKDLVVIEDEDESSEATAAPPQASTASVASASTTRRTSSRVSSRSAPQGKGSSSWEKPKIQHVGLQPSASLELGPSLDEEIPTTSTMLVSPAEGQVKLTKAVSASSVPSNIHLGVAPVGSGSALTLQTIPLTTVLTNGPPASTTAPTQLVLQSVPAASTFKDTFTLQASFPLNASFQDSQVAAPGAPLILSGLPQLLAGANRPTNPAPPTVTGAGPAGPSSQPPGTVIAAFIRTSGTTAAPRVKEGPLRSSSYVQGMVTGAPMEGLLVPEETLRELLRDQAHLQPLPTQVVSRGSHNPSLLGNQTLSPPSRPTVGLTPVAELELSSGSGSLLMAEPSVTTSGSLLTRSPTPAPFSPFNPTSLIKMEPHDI
How it was run: as §1

ELK4 = target: T9, ELK4 (Homo sapiens, UniProt P28324-2 1-405); details: protein: recombinant; tags: N-terminal GST; dsDNA, one strand shown
T9 sequence: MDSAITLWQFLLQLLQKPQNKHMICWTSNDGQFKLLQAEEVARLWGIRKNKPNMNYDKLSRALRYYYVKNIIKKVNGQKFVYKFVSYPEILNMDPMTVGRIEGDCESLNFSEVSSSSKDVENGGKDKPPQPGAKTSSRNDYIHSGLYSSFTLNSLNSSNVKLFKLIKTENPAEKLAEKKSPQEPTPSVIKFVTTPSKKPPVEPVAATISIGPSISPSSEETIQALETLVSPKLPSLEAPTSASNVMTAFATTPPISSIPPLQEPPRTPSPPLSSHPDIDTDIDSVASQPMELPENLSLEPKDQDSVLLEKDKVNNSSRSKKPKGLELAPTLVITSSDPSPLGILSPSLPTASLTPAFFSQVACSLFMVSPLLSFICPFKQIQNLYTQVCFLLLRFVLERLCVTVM
How it was run: as §1

ETV2 = target: T10, ETV2 (Homo sapiens, UniProt O00321 1-342); details: protein: recombinant; tags: N-terminal GST; dsDNA, one strand shown
T10 sequence: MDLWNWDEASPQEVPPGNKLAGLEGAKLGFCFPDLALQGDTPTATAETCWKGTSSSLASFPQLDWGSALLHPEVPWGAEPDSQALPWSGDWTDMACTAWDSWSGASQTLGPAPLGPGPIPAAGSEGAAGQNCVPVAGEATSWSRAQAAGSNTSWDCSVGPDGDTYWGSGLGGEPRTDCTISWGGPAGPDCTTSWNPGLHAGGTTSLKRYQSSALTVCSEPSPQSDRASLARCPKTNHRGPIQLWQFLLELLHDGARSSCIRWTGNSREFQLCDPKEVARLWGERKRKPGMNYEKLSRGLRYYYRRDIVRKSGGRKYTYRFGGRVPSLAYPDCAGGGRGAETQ
How it was run: as §1

ELF3 = target: T11, ELF3 (Homo sapiens, UniProt P78545 1-371); details: protein: recombinant; tags: N-terminal GST; dsDNA, one strand shown
T11 sequence: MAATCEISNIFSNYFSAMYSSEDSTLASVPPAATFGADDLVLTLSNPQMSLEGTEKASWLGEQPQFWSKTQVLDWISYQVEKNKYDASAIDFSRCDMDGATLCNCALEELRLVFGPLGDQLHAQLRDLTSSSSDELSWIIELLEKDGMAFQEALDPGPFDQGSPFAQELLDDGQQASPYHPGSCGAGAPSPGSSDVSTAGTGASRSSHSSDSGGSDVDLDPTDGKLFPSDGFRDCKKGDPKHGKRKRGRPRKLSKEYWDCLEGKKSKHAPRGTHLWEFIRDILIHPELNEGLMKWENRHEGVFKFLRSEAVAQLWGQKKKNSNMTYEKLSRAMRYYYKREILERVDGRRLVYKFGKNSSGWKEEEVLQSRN
How it was run: as §1

CRX = CRX (Homo sapiens, UniProt O43186 1-299); details: protein: recombinant; tags: N-terminal GST; dsDNA, one strand shown
CRX, sequence (O43186 whole entry): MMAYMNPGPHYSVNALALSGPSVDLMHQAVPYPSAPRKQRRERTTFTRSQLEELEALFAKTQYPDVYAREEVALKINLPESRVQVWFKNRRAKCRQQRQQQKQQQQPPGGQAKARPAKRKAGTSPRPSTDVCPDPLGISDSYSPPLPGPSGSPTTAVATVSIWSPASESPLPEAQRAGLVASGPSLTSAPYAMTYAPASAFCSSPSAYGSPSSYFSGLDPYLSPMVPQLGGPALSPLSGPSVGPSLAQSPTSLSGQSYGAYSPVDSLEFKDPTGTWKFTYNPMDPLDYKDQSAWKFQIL
How it was run: as §1

ETV1 = ETV1 (Homo sapiens, UniProt P50549 1-477); details: protein: recombinant; tags: N-terminal GST; dsDNA, one strand shown
ETV1, sequence (P50549 whole entry): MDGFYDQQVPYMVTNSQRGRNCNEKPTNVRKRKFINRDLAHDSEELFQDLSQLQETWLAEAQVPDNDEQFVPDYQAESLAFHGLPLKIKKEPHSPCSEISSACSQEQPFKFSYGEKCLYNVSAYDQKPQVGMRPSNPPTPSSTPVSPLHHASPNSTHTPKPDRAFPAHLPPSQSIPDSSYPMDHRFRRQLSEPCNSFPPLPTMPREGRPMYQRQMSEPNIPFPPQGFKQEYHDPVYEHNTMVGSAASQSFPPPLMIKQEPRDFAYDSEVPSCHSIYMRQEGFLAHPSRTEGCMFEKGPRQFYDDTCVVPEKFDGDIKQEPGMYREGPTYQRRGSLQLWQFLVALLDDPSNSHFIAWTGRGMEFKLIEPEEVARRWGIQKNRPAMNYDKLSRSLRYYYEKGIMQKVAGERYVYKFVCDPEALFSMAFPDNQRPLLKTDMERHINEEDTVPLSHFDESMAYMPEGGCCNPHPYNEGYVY
How it was run: as §1

## TCTGGT
FLI1
  binding signal: 1.25 fold enrichment (6-mer frequency, TF over GST control)
ELK1
  binding signal: 1.29 fold enrichment (6-mer frequency, TF over GST control)
GABPA
  binding signal: 1.32 fold enrichment (6-mer frequency, TF over GST control)
ERG
  binding signal: 1.33 fold enrichment (6-mer frequency, TF over GST control)
ELF1
  binding signal: 1.22 fold enrichment (6-mer frequency, TF over GST control)
EHF
  binding signal: 1.21 fold enrichment (6-mer frequency, TF over GST control)
SPI1
  binding signal: 1.31 fold enrichment (6-mer frequency, TF over GST control)
SPIB
  binding signal: 1.21 fold enrichment (6-mer frequency, TF over GST control)
ELK3
  binding signal: 1.31 fold enrichment (6-mer frequency, TF over GST control)
FEV
  binding signal: 1.12 fold enrichment (6-mer frequency, TF over GST control)
ETV5
  binding signal: 1.28 fold enrichment (6-mer frequency, TF over GST control)
HSF1
  binding signal: 1.8 fold enrichment (6-mer frequency, TF over GST control)
SPIC
  binding signal: 1.38 fold enrichment (6-mer frequency, TF over GST control)
ELF4
  binding signal: 1.28 fold enrichment (6-mer frequency, TF over GST control)
ELK4
  binding signal: 1.17 fold enrichment (6-mer frequency, TF over GST control)
ETV2
  binding signal: 1.16 fold enrichment (6-mer frequency, TF over GST control)
ELF3
  binding signal: 1.34 fold enrichment (6-mer frequency, TF over GST control)
CRX
  binding signal: 1.33 fold enrichment (6-mer frequency, TF over GST control)
ETV1
  binding signal: 1.1 fold enrichment (6-mer frequency, TF over GST control)
